Laboratory results from PubChem BioAssay (Tox21).
Inconclusive results are not listed. A call without a number means that no potency is given here. The source holds several records for some structures; these can differ, active in one and inactive in another. The source made the active and inactive calls. Calls come from the whole dose curve; as a rule, active = well fitted cell-killing curve with a large enough effect in the repeat runs; inconclusive = weak or mixed curves, or effect the other way; inactive = flat fitted curve, though single readings scatter.

assay: qHTS RealTime-Glo MT Cell Viability Assay in HEK293 cells - 16 hour (AID 1224872); conditions: RealTime-Glo luminescence; series mostly up to 76.8 µM; activity change, negative = cytotoxicity: at the top concentration; note: nearly all actives have a fitted effect of over 50% in size; for activity change, negative = cytotoxicity: top concentration of the series differs between compounds
Procedure, shortened: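 Tox21 10K qHTS, HEK293, 600 cells/well, RealTime-Glo reagent co-dispensed with cells; 5 h preincubation, compound by pintool, 37 C, luminescence at 0–40 h.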
Potency is the fitted concentration of half-maximal effect.

Row | SMILES | Potency | activity change, negative = cytotoxicity
1 | CC1=C(/C=C/C(C)=C/C=C/C(C)=C/CO)C(C)(C)CCC1 | inactive | –
2 | COC(=O)c1ccccc1O | inactive | –
3 | Oc1ccc2ccccc2c1N=Nc1ccccc1 | – | -14.4% (inactive)
4 | C[C@@H](O)[C@H]1C(=O)N2C(C(=O)O)=C(S[C@@H]3CN[C@H](C(=O)N(C)C)C3)[C@H](C)[C@H]12 | inactive | –
5 | C=C1CC[C@H](O)CC1=C/C=C1\CCC[C@]2(C)[C@@H]([C@H](C)/C=C/[C@H](C)C(C)C)CC[C@@H]12 | 43.6 µM (active) | –
6 | CCc1ccc(O)cc1 | inactive | –
7 | COC(=O)c1ccc(C(=O)OC)cc1 | 35.1 µM (active) and inactive | –
8 | OCC#CCO | inactive | –
9 | CN(C)c1cccc(O)c1 | inactive | –
10 | COCC(=O)O | inactive | –
11 | CC1=CC[C@H]2C[C@@H]1C2(C)C | inactive | –
12 | CC(C)(C)C1CCC(O)CC1 (stereo not given) | inactive | –
13 | O=S(=O)(O)c1cc(S(=O)(=O)O)c2c(N=Nc3ccccc3)c(O)ccc2c1 | inactive | –
14 | CC#C[C@]1(O)CC[C@H]2[C@@H]3CCC4=CC(=O)CCC4=C3[C@@H](c3ccc(N(C)C)cc3)C[C@@]21C | 49 µM (active) | –
15 | S=c1nc[nH]c2nc[nH]c12 | – | -23.1% [at 35.3 µM] (inactive)
16 | O=C(Cl)c1c(Cl)c(Cl)c(C(=O)Cl)c(Cl)c1Cl | inactive | –
17 | Nc1nc2ncc(CNc3ccc(C(=O)N[C@@H](CCC(=O)O)C(=O)O)cc3)nc2c(=O)[nH]1 | – | 1.81% [at 35.3 µM] (inactive)
18 | CC1Cc2ccccc2N1NC(=O)c1ccc(Cl)c(S(N)(=O)=O)c1 (stereo not given) | inactive | –
19 | C=C(C)C(=O)OCC(CC)(COC(=O)C(=C)C)COC(=O)C(=C)C | – | -12.5% (inactive)
20 | CCCCCCCCCCCCOCC1CO1 (stereo not given) | inactive | –
